Screens: PubChem BioAssay, Sanford-Burnham Center for Chemical Genomics
TWEAK-Fn14 inh: TWEAK-Fn14 signaling inhibition | TWEAK-stimulated Fn14 reporter cells, luciferase luminescence, 8 h | inhibition, % at 10 µM | hit rate 2% among 360,000; in the data active means inhibition above about 50%
Peg3 prom inh: reduces Peg3 promoter-driven luciferase expression in HeLa. AID 588405. inhibition, % at 20 µM. hit rate 1.7% among 360,000. HeLa PEG-Prom luciferase reporter, luminescence, overnight;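 active means inhibition of at least 50% at 20 µM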
CF NFkB block: blocks PAF-induced NF-kB reporter in cystic fibrosis cells; AID 588850; inhibition, % at 5 µM; KKLEB NF-kB-GFP reporter, GFP fluorescence overnight; hit rate 0.86% among 360,000;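 active means at least 50% inhibition at 5 µM, scaled per plate between neutral and stimulator controls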;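 further: PAF is a Pseudomonas aeruginosa culture filtrate used as stimulus; plate controls were PAF-stimulated DMSO wells for no effect and unstimulated DMSO wells for full effect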
HIF-2a block: HIF-2a inhibition; 786-0 RCC cells HIF-2a reporter, luciferase luminescence, overnight; inhibition, % at 18.8 µM; hit rate 0.72% among 360,000;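 active means inhibition of the luminescence signal of 40% or more relative to plate controls, in a single-dose primary screen at 18.75 µM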
TROY NFkB inh: TROY signaling inhibition. Q293 LMP1-TROYcd NF-kB luciferase reporter, 4 h. inhibition, % at 10 µM. hit rate 0.98% among 360,000;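 active means compounds whose plate-normalised and pattern-corrected inhibition of the luciferase reporter signal at the single screening dose is 50% or more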
KKLEB tox: CF airway cell cytotoxicity counter-screen; hit rate 0.36% among 360,000; KKLEB CF airway cells viability, ATPlite luminescence, overnight; active compounds read low; cells stimulated with P. aeruginosa culture filtrate; activity change (cytotoxicity), % at 5 µM;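 active means corrected activity change at or below -50% at 5 µM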
* hit, by the source's call; · = no result shown; ! = repeats disagree. In the library only some 4% were active in any assay of this set; here they are far more common.

SMILES | TWEAK-Fn14 inh | Peg3 prom inh | CF NFkB block | HIF-2a block | TROY NFkB inh | KKLEB tox
O=C(Nc1nnc(CCS(=O)(=O)c2ccc(Br)cc2)s1)c1ccc([N+](=O)[O-])cc1 | 51* | 5 | 5 | -4 | -20 | -12
CN(C)c1ccc(CC(=O)N2CCCCC2c2cc(C(=O)Nc3cccc4c3CCCC4)no2)cc1 (centres undefined) | 4 | 12 | -52 | 17 | -1 | 13
CCOC(=O)c1c(C)oc2c1cc(O)c1ccccc12 | 74* | -303 | -15 | -37 | 27 | -5
Cc1ccccc1NC(=O)CN1CCN(C(=O)c2ccco2)CC1 | 13 | 53* | -14 | -3 | -17 | -2
O=[N+]([O-])c1ccc2[nH]cc(S(=O)(=O)N3CCN(c4cccc(Cl)c4)CC3)c2c1 | 18 | 60* | 13 | 7 | 39 | 1
COCCn1c(SCc2cccc(F)c2)nc2cc(C(=O)OC)ccc2c1=O | 4 | 3 | 12 | 12 | -12 | -10
Cc1ccc([N+](=O)[O-])cc1S(=O)(=O)Nc1ccc(O)c(Sc2ncn[nH]2)c1 | 22 | 16 | 20 | 15 | -10 | -2
NS(=O)(=O)c1ccc(N=Nc2c(-c3ccccc3)[nH]n(-c3nc(-c4ccccc4)cs3)c2=O)cc1 | 24 | 71* | 27 | -48 | -11 | 11
Cc1csc(NC(=O)c2cnc3ccccc3n2)n1 | 52* | -64 | -28 | -46 | 25 | -4
CC1=C([N+](=O)[O-])C(c2cccc(Br)c2)C2=C(N1)c1ccccc1C2=O (centres undefined) | 2 | 38 | 35 | 17 | -11 | -56*
O=C(CN1C(=O)CSc2ccc(S(=O)(=O)N3CCCCC3)cc21)NCc1ccccc1Cl | 18 | 13 | -10 | -2 | -9 | 12
Cc1ccc2c(c1)CCCN2S(=O)(=O)c1cccc(C(=O)Nc2ccccc2C(=O)O)c1 | 10 | 18 | 11 | -11 | 55* | -10
CNc1ccc(/C=C(\C#N)c2ccccn2)cc1[N+](=O)[O-] | -58 | -187 | -18 | -328 | -71 | -10
COc1ccc(-c2cn3c(C)c(C(=O)N4CCCc5ccccc54)sc3n2)cc1 | 39 | -4 | -47 | -67 | 26 | 12
O=C(NC(=S)Nc1ccc(S(=O)(=O)N2CCCCC2)cc1)c1cccs1 | 4 | 32 | 12 | 16 | -10 | 1
O=C(O[C@@H]1OC2COC(=O)c3cc(O)c(O)c(O)c3-c3c(cc(O)c(O)c3O)C(=O)O[C@@H]([C@H]1O)[C@@H]2O)c1cc(O)c(O)c(O)c1 | 75* | 14 | 8 | 8 | -20 | -27
Cc1ccc(S(=O)(=O)N2CCN(C(=O)CN3C(=O)NC4(CCCC4)C3=O)CC2)c(C)c1 | -16 | 16 | -20 | 8 | 8 | 1
COc1cccc(/C=C2\SC(=S)N(CCCC(=O)NC3=NCCS3)C2=O)c1 | 28 | 29 | -14 | 87* | 42 | -2
Cc1ccc(-c2nc(Nc3cccc(O)c3)c3ccccc3n2)cc1 | 31 | 10 | -15 | -35 | -2 | -14
CC(=O)NC(CC(=O)OC(C)C(=O)Nc1ncc(Cl)cc1Cl)c1ccccc1 (centres undefined) | -2 | 3 | -2 | 14 | 0 | 0
CCc1ccc(NC(=O)c2noc3c2CCC3)cc1 | 73* | -48 | -13 | 9 | 28 | -6
OCC1OC(n2cnc3c(NCc4ccccc4O)ncnc32)C(O)C1O (centres undefined) | 59* | 71* | 30 | -25 | 17 | -54*
Cc1ccc(C(=O)Nc2nccs2)cc1S(=O)(=O)N1CCCCC1 | 15 | -20 | 16 | -75 | 1 | 1
CCC(C)NC(=O)c1cc2cc3ccc(OC)cc3nc2s1 (centres undefined) | 51* | -132 | -5 | -182 | -18 | 10
COCCn1c(SCC(=O)Nc2ccccc2OC)nc2c([nH]c3ccccc32)c1=O | 43 | 24 | -7 | 31 | 7 | 1
SMILES | TWEAK-Fn14 inh | Peg3 prom inh | CF NFkB block | HIF-2a block | TROY NFkB inh | KKLEB tox
O=C(Nc1ccccn1)c1ccc([N+](=O)[O-])o1 | 5 | -6 | 31 | -12 | -16 | -4
COc1cc2c(c(OC)c1OC)-c1ccc(SC)c(=O)cc1C(NC=O)CC2 (centres undefined) | 57* | -14 | 48 | 22 | 29 | -32
O=C(Nc1nc2c(s1)CCCC2)c1ccc(N2C(=O)CCC2=O)cc1 | -12 | -68 | 12 | -172 | -31 | -8
O=C(CCN1N=C(c2ccccc2)CCC1=O)NCC1COc2ccccc2O1 (centres undefined) | 75* | 16 | -4 | 14 | 12 | 4
CCOC(=O)N1CCC2(CC1)CC(=O)c1cc(O)ccc1O2 | 64* | 6 | 7 | 2 | -7 | -3
COc1ccc(NC(=S)Nc2cccc3ccccc23)cc1OC | 94* | -29 | -9 | -109 | 31 | 10
O=C1NC2c3c(Cl)sc(Cl)c3C(=O)C2O1 (centres undefined) | 19 | 68* | 3 | 32 | -11 | -2
Cc1ccc(NC(=O)COC(=O)c2nn(C)c(=O)c3ccccc23)cc1F | -16 | 3 | -31 | -12 | 12 | 5
CCCCN(C=O)c1c(CC)nc2ccc(C(=O)NCCCN3CCCC3=O)cn12 | 20 | 0 | -7 | 11 | -6 | -6
Cc1ccc2c(Cl)cc(Cl)c(O)c2n1 | 101* | 46 | 52* | 6 | 36 | -35
Cc1cn(-c2cc(NC(=O)c3ccc(C)c(NC(=O)c4cccc(-c5cn[nH]c(=O)c5)c4)c3)cc(C(F)(F)F)c2)cn1 | -48 | -6 | 40 | -6 | 6 | 7
O=C1C=C(Nc2ccc(F)cc2)c2ccccc2C1=O | 47 | 12 | 82* | -32 | 32 | -19
Cc1c(CCC(=O)NC2CC2)c(=O)oc2cc(O)ccc12 | 3 | 5 | -10 | 0 | 9 | -2
COc1ccc(NS(=O)CCCc2ccccc2)cc1 (centres undefined) | 54* | -45 | 0 | -43 | 42 | 11
Cc1ccc(O)c(C(=O)c2cnc3c(c2)COc2ccccc2-3)c1 | 63* | -17 | 46 | 16 | 6 | -5
CCc1ccc(C(C(=O)NC2CCCCC2)N(C(=O)c2csnn2)C2CC2)cc1 (centres undefined) | 10 | 22 | -2 | 3 | -8 | -2
CCCSc1nc2c(c(=O)[nH]c(=O)n2C)n1Cc1ccc(C)cc1 | -18 | 55* | -14 | 12 | 9 | -5
CCc1nc(N)nc(N)c1-c1ccc(N(C)Cc2ccccc2)c([N+](=O)[O-])c1 | 68* | 34 | 4 | 25 | 47 | 2
COC(=O)C1=C(C)N(CC2CC2)C(=NCc2cccc(C(F)(F)F)c2)N[C@H]1c1ccccc1 | -7 | 31 | 8 | 6 | 5 | -1
